Screening results: PubChem BioAssay, several laboratories
Myeloid diff 2: myeloid differentiation induction | ER-HoxA9 myeloid progenitors, lysozyme-GFP differentiation, flow cytometry | AID 624256 | calls only at 10 µM | hit rate 1% among 360,000;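 active means normalized GFP-positive differentiation at or above the plate's own cutoff, the solvent-only control mean plus 3 SD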;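 further: cells exposed to compound for four days before flow analysis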
NR3A LBD binder: modulators (binders) of human NR3A ligand-binding domain; NR3A LBD differential scanning fluorimetry, Tm shift; 0% = protein alone, 100% = glycine-bound protein; Tm shift relative to glycine control, % at 25 µM; hit rate 2.5% among 340,000;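 active means melting temperature shift of at least 10% of the positive control shift, at one fixed dose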
rCAG RNA binder: molecules binding r(CAG) RNA repeats; r(CAG) RNA repeat, TO-PRO-1 dye displacement fluorescence; inhibition, % at 3 µM; hit rate 1.3% among 370,000;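 active means inhibition above the plate cutoff, the mean of all test compounds on that plate plus 3 SD, cut at about 35% in these data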;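 further: 0% = DMSO alone and 100% = 100 µM mitoxantrone as full dye displacement; higher means more dye released from RNA so lower well fluorescence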
MPTP inh: permeability transition pore inhibition; inhibition, % at 10 µM; isolated mouse mitochondria, Ca2+ swelling absorbance, 30 min; hit rate 1.4% among 360,000; AID 602449;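 active means inhibition of 50% or more, scaled per plate between neutral and stimulator controls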;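 further: 0% = DMSO wells given calcium and 100% = 1 mM EGTA wells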
FAS TE block: blocks the thioesterase domain of human fatty acid synthase; recombinant FAS-TE, OMFH fluorogenic substrate, fluorescence endpoint; P49327; inhibition, % at 15 µM; AID 602261; hit rate 0.67% among 360,000;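 active means compounds whose normalised, plate-corrected inhibition of enzyme fluorescence in the single-dose primary screen is 50% or more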;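 further: 0% = DMSO with enzyme and 100% = substrate without enzyme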
rCAG bind conf: r(CAG) RNA repeat binding, confirmation | hit rate 70% among 4,300 | inhibition, % at 3 µM | shares compounds with rCAG RNA binder | TO-PRO-1 dye displacement fluorescence | AID 652065;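 active means inhibition above a per-plate cutoff, the mean inhibition of sample wells plus 3 SD, cut at about 35% in these data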;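 further: loss of TO-PRO-1 fluorescence as compound displaces dye from 1x1 AA loop RNA; 0% = DMSO only wells and 100% = 100 µM mitoxantrone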
DNA CAG counter: counter-screen for rCAG RNA binders: DNA CAG dye complex inhibitors; AID 652068; d(CAG) DNA oligo TO-PRO-1 dye displacement, fluorescence; hit rate 94% among 4,300; inhibition, % at 3 µM; shares compounds with rCAG RNA binder;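 active means inhibition above its plate's cutoff, the mean test-well inhibition plus 3 SD, cut at about 4.8% in these data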;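 further: 0% = DNA dye mix with DMSO and 100% = 100 µM mitoxantrone; hits displace the dye from DNA and so lower well fluorescence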
dCAG dye DR: DNA CAG dye complex inhibition, dose response counter-screen | DNA CAG/GTC duplex TO-PRO-1 dye displacement fluorescence | IC50, µM | hit rate 20% among 250 | shares compounds with rCAG RNA binder | AID 686960; in the data active means IC50 below about 10 µM
Starred values were filed as active, the others as inactive. An excerpt weighted towards active compounds, which were near 5.7% of everything screened.

Screening CC1(C(=O)NS(=O)(=O)c2ccc3c(c2)CCO3)CCN1C(=O)CCc1ccc(Cl)cc1Cl (configuration not stated) returned Myeloid diff 2 inactive, rCAG RNA binder 30.2, MPTP inh 0.8 and FAS TE block -6.0.
Cc1ccc(OCCC(=O)Nc2ccc(C)c(F)c2)cc1 was read as Myeloid diff 2 inactive, NR3A LBD binder -5.0, rCAG RNA binder -4.1, MPTP inh 2.9 and FAS TE block 21.1.
For O=C(C1CCC1)N1CCc2cc(S(=O)(=O)N3CCN(c4ccccc4F)CC3)ccc21 the results were rCAG RNA binder 5.8.
Screening CC(=O)Nc1ccc(NC(=O)c2csc([C@@H]3C[C@H](O)[C@@H](CO)O3)n2)cc1 returned Myeloid diff 2 inactive, rCAG RNA binder 2.6, MPTP inh 0.3 and FAS TE block -13.3.
O=C(/C=C/c1cccs1)Nc1nccs1 was read as Myeloid diff 2 inactive, NR3A LBD binder -9.6, rCAG RNA binder -5.1, MPTP inh -1.3 and FAS TE block -8.7.
`Cc1ccccc1S(=O)(=O)N1C(c2ccc(Cl)cc2)CC=C(C(=O)O)C1c1cccc(Cl)c1` (configuration not stated) gave Myeloid diff 2 inactive, rCAG RNA binder 83.6*, MPTP inh 0.1, rCAG bind conf 76.9* and DNA CAG counter 40.4*.
CC(C)=CCc1cc(-c2oc3cc(O)cc(O)c3c(=O)c2O)ccc1O was read as Myeloid diff 2 inactive, NR3A LBD binder 21.2*, rCAG RNA binder 44.5*, MPTP inh 4.2, FAS TE block 7.1, rCAG bind conf 51.6* and DNA CAG counter 24.7*.
`Cc1ccc(C)c(N2CCN(C(=O)CCc3nc(-c4ccc(F)cc4)no3)CC2)c1` gave Myeloid diff 2 inactive, NR3A LBD binder 2.5, rCAG RNA binder 1.1, MPTP inh 1.1 and FAS TE block 11.3.
`CCOC(=O)c1c(C)n(C)c2cc([N+](=O)[O-])c(O)c([N+](=O)[O-])c12` gave Myeloid diff 2 inactive, NR3A LBD binder 1.1, rCAG RNA binder -1.1, MPTP inh 2.6 and FAS TE block 0.2.
O=C(Cc1ccc(Cl)cc1)Nc1ccc(S(=O)(=O)Nc2cnc3ccccc3n2)cc1 was read as Myeloid diff 2 inactive, NR3A LBD binder 10.2*, rCAG RNA binder 63.5*, MPTP inh 0.9, FAS TE block -1.5, rCAG bind conf 58.7* and DNA CAG counter 22.6*.
Screening NC(=O)/C=C\C(=O)Nc1cccc(C(F)(F)F)c1 returned Myeloid diff 2 inactive, NR3A LBD binder 2.1, rCAG RNA binder -2.1, MPTP inh 2.0 and FAS TE block -13.1.
`Cc1c(CCC(=O)O)c(=O)oc2cc(OCc3ccccc3Br)ccc12` gave Myeloid diff 2 inactive, NR3A LBD binder -3.5, rCAG RNA binder 56.3*, MPTP inh 1.7, FAS TE block 24.5, rCAG bind conf 43.4* and DNA CAG counter 8.8*.
`COc1ccc(-c2nc(/C=C3\C(C)=Nc4ccccc43)c(O)o2)cc1` gave Myeloid diff 2 inactive, NR3A LBD binder -3.6, rCAG RNA binder 51.5*, MPTP inh 10.0, FAS TE block 22.9, rCAG bind conf 34.8* and DNA CAG counter 20.1*.
For COc1ccc(/C=N/NC(=O)c2ccc(N)cc2)cc1Cn1cc([N+](=O)[O-])cn1 the results were Myeloid diff 2 inactive, NR3A LBD binder -4.7, rCAG RNA binder 4.7, MPTP inh -0.1 and FAS TE block 17.3.
For COC(=O)c1ccc(C(=O)OC)c(NC(=O)Cc2cccs2)c1 the results were Myeloid diff 2 inactive, rCAG RNA binder 38.7*, MPTP inh 1.2, FAS TE block -5.7, rCAG bind conf 23.2 and DNA CAG counter 17.4*.
`CC(Oc1ccc2c(c1)oc(=O)c1ccccc12)C(=O)NC(Cc1c[nH]c2ccc(O)cc12)C(=O)O` (configuration not stated) gave Myeloid diff 2 inactive, NR3A LBD binder -1.9, rCAG RNA binder 43.0*, MPTP inh 0.4, FAS TE block -5.3, rCAG bind conf 27.4 and DNA CAG counter 6.1*.
For O=C1OC(c2ccc(O)cc2)(c2ccc(O)cc2)c2ccccc21 the results were Myeloid diff 2 inactive, NR3A LBD binder -19.2, rCAG RNA binder 1.4, MPTP inh 1.9 and FAS TE block 4.8.
Screening CC[n+]1c(C)sc2cc(C)ccc21 returned Myeloid diff 2 inactive, NR3A LBD binder 1.6, rCAG RNA binder 3.2, MPTP inh 1.8 and FAS TE block -10.8.
Screening C[C@@H](NC(=O)C(=O)c1c[nH]c2ccccc12)c1ccccc1 returned Myeloid diff 2 inactive, NR3A LBD binder -0.5, rCAG RNA binder -0.9, MPTP inh -0.5 and FAS TE block 4.2.
For COc1cccc(OC)c1C(=O)Nc1ccc(S(=O)(=O)Nc2ncccn2)cc1 the results were Myeloid diff 2 inactive, NR3A LBD binder 2.0, rCAG RNA binder 3.4, MPTP inh 0.2 and FAS TE block -5.5.
CS(=O)(=O)c1ccc(-c2nnc(NC(=O)c3ccc(S(=O)(=O)N4CCCC4)cc3)o2)cc1 was read as Myeloid diff 2 inactive, NR3A LBD binder 0.4, rCAG RNA binder 35.8*, MPTP inh -2.0, FAS TE block -7.3, rCAG bind conf 15.8 and DNA CAG counter 4.7*.
For CCCOc1cccc(C2C(C(=O)c3cc4ccccc4o3)=C(O)C(=O)N2c2cc(C)on2)c1 (configuration not stated) the results were Myeloid diff 2 inactive, NR3A LBD binder -7.5, rCAG RNA binder 43.5*, MPTP inh 4.6, FAS TE block -5.3, rCAG bind conf 76.6* and DNA CAG counter 35.8*.
Screening O=C(Cn1nnc(-c2cccc(C(F)(F)F)c2)n1)NNS(=O)(=O)c1cccc(C(F)(F)F)c1 returned Myeloid diff 2 inactive, NR3A LBD binder 8.5, rCAG RNA binder 53.7*, MPTP inh 15.1, FAS TE block 13.3, rCAG bind conf 37.6* and DNA CAG counter 10.2*.
Screening COc1ccc(-c2csc(NC(=S)NC(=O)/C=C/c3ccco3)n2)cc1Br returned NR3A LBD binder 21.0*, rCAG RNA binder 66.8*, MPTP inh 0.8, FAS TE block 8.6, rCAG bind conf 33.5 and DNA CAG counter 16.3*.
`CC(C)[C@H](Nc1nc(-c2ccccc2)nc2c1oc1ccccc12)C(=O)O` gave Myeloid diff 2 inactive, NR3A LBD binder 6.0, rCAG RNA binder 58.0*, MPTP inh -0.8, FAS TE block -5.6, rCAG bind conf 42.2* and DNA CAG counter 10.8*.
